# Measurements reported in PubChem BioAssay (Tox21).
# Unmarked numbers belong to inactive results. Results filed as inconclusive are left out. A call without a number means that no potency is given here. Active and inactive are the calls of the source. The call rests on the fitted dose curve; in most records, active means well fitted curve in the direction sought with a large enough effect in the repeat runs; inconclusive means weak or mixed curves; inactive means no such curve, though single readings can be large; an effect the other way counts as inactive or inconclusive.
# How the values were obtained:
# [1] = A CellTox Green Cytotoxicity Assay to monitor cytotoxicity in HEK293 cells - 24 hour (AID 1224875); further: nearly all actives have a fitted effect of over 45% in size; further: potency means the concentration at half of the fitted maximal effect; on activity change: series mostly up to about 77 µM
# How it was run: (§1)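 Nonlytic real-time cytotoxicity: HEK293 + CellTox Green reagent plated, 5 h preincubation, pintool compound addition (23 nL in DMSO), 37 C for 40 h, fluorescence measured at successive time points.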
# [2] = qHTS RealTime-Glo MT Cell Viability Assay in HepG2 cells - 32 hour (AID 1224877); further: nearly all actives have a fitted effect of over 55% in size
# How it was run: (§2)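 Cell number in HepG2 cultures estimated from NanoLuc luminescence generated by metabolic reduction of a prosubstrate by living cells. The homogeneous, nonlytic format allowed repeated reads at 0, 8, 16, 24, 32 and 40 h of compound exposure.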
# [3] = A CellTox Green Cytotoxicity Assay to monitor cytotoxicity in HepG2 cells - 24 hour (AID 1224878); further: nearly all actives have a fitted effect of over 45% in size; further: potency means the concentration at half of the fitted maximal effect
# How it was run: (§3)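 Read-out is fluorescence of a cyanine dye excluded from live cells that stains DNA of dead HepG2 cells, with signal proportional to cytotoxicity. Plates were read at 0, 8, 16, 24, 32 and 40 h after compound addition.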
# [4] = A CellTox Green Cytotoxicity Assay to monitor cytotoxicity in HEK293 cells - 32 hour (AID 1224881); further: nearly all actives have a fitted effect of over 40% in size; further: potency means the concentration at half of the fitted maximal effect
# How it was run: as §1
# [5] = A CellTox Green Cytotoxicity Assay to monitor cytotoxicity in HepG2 cells - 0 hour (AID 1224882); further: nearly all actives have a fitted effect of over 35% in size
# How it was run: as §3
# [6] = A CellTox Green Cytotoxicity Assay to monitor cytotoxicity in HepG2 cells - 32 hour (AID 1224883); further: nearly all actives have a fitted effect of over 50% in size; further: potency means the concentration at half of the fitted maximal effect
# How it was run: as §3
# [7] = A CellTox Green Cytotoxicity Assay to monitor cytotoxicity in HEK293 cells - 8 hour (AID 1224884); further: nearly all actives have a fitted effect of over 35% in size; further: potency means the concentration at half of the fitted maximal effect
# How it was run: as §1
# [8] = qHTS RealTime-Glo MT Cell Viability Assay in HepG2 cells - 16 hour (AID 1224885); further: nearly all actives have a fitted effect of over 50% in size; further: potency means the concentration at half of the fitted maximal effect
# How it was run: as §2
# [9] = qHTS RealTime-Glo MT Cell Viability Assay in HEK293 cells - 24 hour (AID 1224886); further: nearly all actives have a fitted effect of over 50% in size; further: potency means the concentration at half of the fitted maximal effect; on activity change, negative = cytotoxicity: top concentration of the series differs between compounds
# How it was run: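 Homogeneous bioluminescent viability format in HEK293 cells (600 cells/well). Following 5 h at 37 C/5% CO2, 23 nL compound was pintooled; the signal was measured repeatedly during 40 h incubation.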
# [10] = qHTS RealTime-Glo MT Cell Viability Assay in HEK293 cells - 8 hour (AID 1224887); further: nearly all actives have a fitted effect of over 50% in size; further: potency means the concentration at half of the fitted maximal effect; on activity change, negative = cytotoxicity: top concentration of the series differs between compounds
# How it was run: (§4)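 Cells were seeded together with NanoLuc luciferase and a prosubstrate that viable cells reduce to a luciferase substrate. After a 5 h incubation at 37 C/5% CO2, compounds were added and luminescence was measured repeatedly during 40 h of treatment.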
# [11] = A CellTox Green Cytotoxicity Assay to monitor cytotoxicity in HEK293 cells - 16 hour (AID 1224888); further: nearly all actives have a fitted effect of over 35% in size
# How it was run: as §1
# [12] = A CellTox Green Cytotoxicity Assay to monitor cytotoxicity in HepG2 cells - 8 hour (AID 1224890); further: nearly all actives have a fitted effect of over 45% in size; further: potency means the concentration at half of the fitted maximal effect
# How it was run: as §3
# [13] = qHTS assay to identify small molecule antagonists of the estrogen receptor alpha (ER-alpha) signaling pathway using the BG1 cell line in the presence of 0.1 nM 17-beta-estradiol - cell viability counter screen (AID 1259241); further: nearly all actives have a fitted effect of over 40% in size; further: potency means the concentration at half of the fitted maximal effect
# How it was run: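 The cell line endogenously expresses full-length ER-alpha and carries four EREs driving luciferase. Cells are cultured 5 days hormone-free, treated 22 hr with compounds and 0.1 nM estradiol, then viability is read by fluorescence.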
# [14] = qHTS assay to identify small molecule antagonists of the androgen receptor (AR) signaling pathway using the MDA cell line in the presence of 0.5 nM R1881 - cell viability counter screen (AID 1259242); further: nearly all actives have a fitted effect of over 45% in size
# How it was run: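 Counter screen for cytotoxicity run in the same wells as the AR antagonist reporter screen: MDA-kb2 cells were treated 16 hr with test compounds and 0.5 nM R1881, then live-cell protease activity was measured by fluorescence.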
# [15] = biological target: Estrogen receptor (Homo sapiens) (UniProt P03372); assay: qHTS assay to identify small molecule antagonists of the estrogen receptor alpha (ER-alpha) signaling pathway using the BG1 cell line in the presence of 0.1 nM 17-beta-estradiol (AID 1259244); further: nearly all actives have a fitted effect of over 50% in size; further: potency means the concentration at half of the fitted maximal effect
# Sequence of Estrogen receptor (Homo sapiens) (P03372 whole entry, looked up): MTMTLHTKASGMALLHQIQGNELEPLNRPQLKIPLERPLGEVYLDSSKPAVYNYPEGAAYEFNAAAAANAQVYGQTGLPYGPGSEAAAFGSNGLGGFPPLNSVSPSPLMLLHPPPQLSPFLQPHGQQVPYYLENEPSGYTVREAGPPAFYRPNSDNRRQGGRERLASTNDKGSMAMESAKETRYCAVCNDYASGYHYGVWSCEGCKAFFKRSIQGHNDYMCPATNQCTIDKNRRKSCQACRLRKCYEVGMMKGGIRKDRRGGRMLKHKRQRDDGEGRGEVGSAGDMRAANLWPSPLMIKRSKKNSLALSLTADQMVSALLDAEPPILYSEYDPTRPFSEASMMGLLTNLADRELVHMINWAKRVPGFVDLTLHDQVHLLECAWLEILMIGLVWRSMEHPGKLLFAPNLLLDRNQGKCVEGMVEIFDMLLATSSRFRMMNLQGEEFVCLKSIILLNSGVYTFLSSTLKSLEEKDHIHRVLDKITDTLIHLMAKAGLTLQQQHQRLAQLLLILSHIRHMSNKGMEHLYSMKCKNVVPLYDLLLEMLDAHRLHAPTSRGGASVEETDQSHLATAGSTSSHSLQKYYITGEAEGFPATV
# How it was run: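 Cells: VM7Luc4E2, endogenous ER-alpha, 4x ERE-luc stable. Pre-culture 5 d, phenol red-free, charcoal-stripped FBS. Plated 24 h, compound + E2 0.1 nM final, 22 h 37C/5% CO2. Readout ONE-Glo luminescence.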
# [16] = A CellTox Green Cytotoxicity Assay to monitor cytotoxicity in HepG2 cells - 16 hour (AID 1224876); further: nearly all actives have a fitted effect of over 45% in size; further: potency means the concentration at half of the fitted maximal effect
# How it was run: as §3
# [17] = qHTS RealTime-Glo MT Cell Viability Assay in HEK293 cells - 0 hour (AID 1224880)
# How it was run: as §4
# [18] = biological target: Androgen receptor (Homo sapiens) (UniProt P10275); assay: qHTS assay to identify small molecule antagonists of the androgen receptor (AR) signaling pathway using the MDA cell line in the presence of 0.5 nM R1881 (AID 1259243); further: nearly all actives have a fitted effect of over 50% in size; further: potency means the concentration at half of the fitted maximal effect
# Sequence of Androgen receptor (Homo sapiens) (P10275 whole entry, looked up): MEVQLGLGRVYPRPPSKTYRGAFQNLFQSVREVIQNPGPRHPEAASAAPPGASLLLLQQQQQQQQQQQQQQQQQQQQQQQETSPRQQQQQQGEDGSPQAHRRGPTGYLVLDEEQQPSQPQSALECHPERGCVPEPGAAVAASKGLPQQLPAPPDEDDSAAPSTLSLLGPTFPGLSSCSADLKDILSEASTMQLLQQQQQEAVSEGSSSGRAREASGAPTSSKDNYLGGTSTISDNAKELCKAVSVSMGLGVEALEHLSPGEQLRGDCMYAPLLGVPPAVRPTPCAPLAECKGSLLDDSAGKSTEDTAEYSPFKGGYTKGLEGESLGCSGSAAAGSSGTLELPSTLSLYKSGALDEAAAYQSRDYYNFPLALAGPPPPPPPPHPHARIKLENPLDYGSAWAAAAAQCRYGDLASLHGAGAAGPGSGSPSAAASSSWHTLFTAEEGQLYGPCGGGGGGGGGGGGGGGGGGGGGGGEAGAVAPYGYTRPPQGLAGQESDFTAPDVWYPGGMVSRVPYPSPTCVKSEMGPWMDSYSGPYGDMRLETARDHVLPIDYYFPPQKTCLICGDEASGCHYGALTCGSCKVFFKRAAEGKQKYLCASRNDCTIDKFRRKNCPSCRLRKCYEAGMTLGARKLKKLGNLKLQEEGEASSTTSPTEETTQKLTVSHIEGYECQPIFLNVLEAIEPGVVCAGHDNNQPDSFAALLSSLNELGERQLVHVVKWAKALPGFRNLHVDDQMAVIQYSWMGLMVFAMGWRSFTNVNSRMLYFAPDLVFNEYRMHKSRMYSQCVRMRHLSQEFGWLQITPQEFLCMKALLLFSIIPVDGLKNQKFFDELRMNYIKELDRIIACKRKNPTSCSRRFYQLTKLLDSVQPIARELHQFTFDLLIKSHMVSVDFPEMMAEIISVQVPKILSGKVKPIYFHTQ
# How it was run: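 Luciferase luminescence is the read-out: compounds are tested for suppressing 0.5 nM R1881-driven MMTV reporter activity in MDA-kb2 cells after 16 hr at 37C.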
# [19] = A CellTox Green Cytotoxicity Assay to monitor cytotoxicity in HepG2 cells - 40 hour (AID 1224879); further: nearly all actives have a fitted effect of over 40% in size
# How it was run: as §3
# [20] = qHTS RealTime-Glo MT Cell Viability Assay in HepG2 cells - 0 hour (AID 1224889); further: nearly all actives have a fitted effect of over 50% in size
# How it was run: as §2
structure (smiles),measurement,setting,value
CCOC(=O)[C@H](C)O,Potency,[1],inactive
same,Potency,[2],inactive
same,Potency,[3],inactive
same,Potency,[4],inactive
same,Potency,[5],inactive
same,Potency,[6],inactive
same,Potency,[7],inactive
same,Potency,[8],inactive
same,Potency,[9],inactive
same,Potency,[10],inactive
same,Potency,[11],inactive
same,Potency,[12],inactive
same,Potency,[13],inactive
same,Potency,[14],inactive
same,Potency,[15],inactive
CC(=O)[C@]1(O)Cc2c(O)c3c(c(O)c2[C@@H](O[C@H]2C[C@H](N)[C@H](O)[C@H](C)O2)C1)C(=O)c1ccccc1C3=O,Potency,[1],inactive
same,Potency,[16],21.3 µM (active)
same,Potency,[3],23.9 µM (active)
same,Potency,[17],inactive
same,Potency,[4],inactive
same,Potency,[6],23.9 µM (active)
same,Potency,[8],12 µM (active)
same,Potency,[9],0.12 µM (active)
same,Potency,[11],inactive
same,Potency,[12],23.9 µM (active)
same,Potency,[13],10.6 µM (active)
same,Potency,[18],0.531 µM (active)
same,Potency,[15],inactive
CN(C)CCOc1ccc(/C(=C(/CCCl)c2ccccc2)c2ccccc2)cc1,Potency,[1],45.8 µM (active)
same,Potency,[16],32.5 µM (active)
same,Potency,[3],32.5 µM (active)
same,Potency,[17],inactive
same,Potency,[4],40.9 µM (active)
same,Potency,[5],inactive
same,Potency,[6],32.5 µM (active)
same,Potency,[7],45.8 µM (active)
same,Potency,[8],40.9 µM (active)
same,Potency,[9],40.9 µM (active)
same,Potency,[12],36.4 µM (active)
same,Potency,[13],inactive
C/C(=N\[Si](C)(C)C)O[Si](C)(C)C,Potency,[1],inactive
same,Potency,[2],inactive
same,Potency,[3],inactive
same,Potency,[19],inactive
same,Potency,[17],inactive
same,Potency,[4],inactive
same,Potency,[5],inactive
same,Potency,[6],inactive
same,Potency,[7],inactive
same,Potency,[8],inactive
same,Potency,[9],inactive
same,Potency,[10],inactive
same,Potency,[20],inactive
same,Potency,[12],inactive
same,Potency,[14],inactive
same,Potency,[18],inactive
same,Potency,[15],inactive
C1CCSC1,Potency,[1],inactive
same,Potency,[2],inactive
same,Potency,[3],inactive
same,Potency,[4],inactive
same,Potency,[5],inactive
same,Potency,[6],inactive
same,Potency,[7],inactive
same,Potency,[8],inactive
same,Potency,[11],inactive
same,Potency,[20],inactive
same,Potency,[12],inactive
same,Potency,[13],inactive
same,Potency,[15],inactive
c1ccc(-c2ccccc2-c2ccccc2)cc1,Potency,[1],inactive
same,Potency,[2],inactive
same,Potency,[3],inactive
same,Potency,[19],inactive
same,Potency,[17],inactive
same,Potency,[4],inactive
same,Potency,[5],inactive
same,Potency,[6],inactive
same,Potency,[7],inactive
same,Potency,[8],inactive
same,Potency,[9],inactive
same,Potency,[20],inactive
same,Potency,[12],inactive
same,Potency,[13],inactive
same,Potency,[14],inactive
c1ccc(-c2ccc(C(c3ccccc3)n3ccnc3)cc2)cc1 (stereo unspecified),Potency,[1],inactive
same,Potency,[2],inactive
same,Potency,[3],inactive
same,Potency,[19],inactive
same,Potency,[4],inactive
same,Potency,[5],inactive
same,Potency,[6],inactive
same,Potency,[7],inactive
same,Potency,[8],inactive
same,Potency,[9],30.1 µM (active)
same,Potency,[11],inactive
same,Potency,[20],inactive
same,Potency,[12],inactive
same,Potency,[13],inactive
same,Potency,[14],inactive
same,Potency,[15],inactive
Clc1cccc(Cl)n1,Potency,[1],inactive
same,Potency,[16],inactive
same,Potency,[3],inactive
same,Potency,[17],inactive
same,Potency,[4],inactive
same,Potency,[5],inactive
same,Potency,[6],inactive
same,Potency,[7],inactive
same,Potency,[8],inactive
same,Potency,[9],inactive
same,Potency,[10],inactive
same,Potency,[11],inactive
same,Potency,[20],inactive
same,Potency,[12],inactive
same,Potency,[13],inactive
same,Potency,[14],inactive
same,Potency,[18],inactive
same,Potency,[15],inactive
C=CC(=O)O[C@H]1C[C@@H]2CC[C@@]1(C)C2(C)C,Potency,[1],inactive
same,Potency,[2],inactive
same,Potency,[3],inactive
same,Potency,[19],inactive
same,Potency,[5],inactive
same,Potency,[6],inactive
same,Potency,[7],inactive
same,Potency,[8],inactive
same,Potency,[9],inactive
same,Potency,[10],inactive
same,Potency,[11],inactive
same,Potency,[12],inactive
same,Potency,[13],inactive
same,Potency,[14],inactive
same,Potency,[15],inactive
CC(C)=NNC(N)=S,Potency,[1],inactive
same,Potency,[2],inactive
same,Potency,[3],inactive
same,Potency,[4],inactive
same,Potency,[5],inactive
same,Potency,[6],inactive
same,Potency,[7],inactive
same,Potency,[8],inactive
same,Potency,[9],inactive
same,Potency,[11],inactive
same,Potency,[20],inactive
same,Potency,[14],inactive
same,Potency,[15],inactive
O=C(O)C[C@H](O)C[C@H](O)/C=C/c1c(C2CC2)nc2ccccc2c1-c1ccc(F)cc1,activity change,[1],"1.41% [at 15.8 µM, hits give high values]"
same,cytotoxicity increase,[16],7.91% [at 15.8 µM]
same,Potency,[3],2.61 µM (active)
same,"activity change, negative = cytotoxicity",[17],8.78% [at 15.8 µM]
same,cytotoxicity increase,[4],-0.515% [at 15.8 µM]
same,cytotoxicity,[5],0.628% [at 15.8 µM]
same,Potency,[6],2.61 µM (active)
same,cytotoxicity increase,[7],-1.19% [at 15.8 µM]
same,"activity change, negative = cytotoxic",[8],0.557% [at 15.8 µM]
same,"activity change, negative = cytotoxicity",[9],-0.416% [at 15.8 µM]
same,"activity change, negative = cytotoxicity",[10],5.42% [at 15.8 µM]
same,activity change,[11],"2.31% [at 15.8 µM, hits give high values]"
same,cytotoxicity increase,[12],-9.83% [at 15.8 µM]
same,"activity change, negative = cytotoxicity",[13],6.55% [at 19 µM]
same,"viability change, negative = cytotoxic",[14],-6.18% [at 19 µM]
same,"activity, negative = inhibition",[18],31.2% [at 19 µM]
same,"activity change, negative = inhibition",[15],17.2% [at 19 µM]
COc1c(Br)cc(Br)c(C)c1Br,Potency,[1],inactive
same,Potency,[2],inactive
same,Potency,[17],inactive
same,Potency,[4],inactive
same,Potency,[5],inactive
same,Potency,[7],inactive
same,Potency,[8],inactive
same,Potency,[9],inactive
same,Potency,[10],inactive
same,Potency,[11],inactive
same,Potency,[12],inactive
same,Potency,[13],inactive
same,Potency,[14],inactive
CCCCCCCCCCCCCCCCC(C(=O)O)C(O)(CC(=O)O)C(=O)O (stereo unspecified),Potency,[1],inactive
same,Potency,[2],inactive
same,Potency,[17],inactive
same,Potency,[4],inactive
same,Potency,[5],inactive
same,Potency,[7],inactive
same,Potency,[8],inactive
same,Potency,[9],inactive
same,Potency,[11],inactive
same,Potency,[12],inactive
same,Potency,[14],inactive
same,Potency,[18],inactive
same,Potency,[15],inactive
C=C1C(CCl)(CCl)C2(Cl)C(Cl)C(Cl)C1(Cl)C2(Cl)Cl (stereo unspecified),Potency,[1],54.3 µM (active)
same,Potency,[16],inactive
same,Potency,[17],inactive
same,Potency,[4],48.4 µM (active)
same,Potency,[5],inactive
same,Potency,[10],43.1 µM (active)
same,Potency,[20],inactive
same,Potency,[12],inactive
same,Potency,[18],48 µM (active)
Cc1ccc2nc(-c3ccc(N)cc3)sc2c1S(=O)(=O)O,Potency,[1],inactive
same,Potency,[2],inactive
same,Potency,[3],inactive
same,Potency,[17],inactive
same,Potency,[4],inactive
same,Potency,[5],inactive
same,Potency,[6],inactive
same,Potency,[7],inactive
same,Potency,[8],inactive
same,Potency,[9],inactive
same,Potency,[10],inactive
same,Potency,[11],inactive
same,Potency,[20],inactive
same,Potency,[12],inactive
same,Potency,[13],inactive
same,Potency,[18],inactive
same,Potency,[15],inactive
Oc1cccc2c(O)cccc12,Potency,[1],inactive
same,Potency,[2],inactive
same,Potency,[3],inactive
same,Potency,[17],inactive
same,Potency,[4],inactive
same,Potency,[5],inactive
same,Potency,[6],inactive
same,Potency,[7],inactive
same,Potency,[8],inactive
same,Potency,[10],inactive
same,Potency,[20],inactive
same,Potency,[12],inactive
same,Potency,[13],68.6 µM (active)
same,Potency,[14],inactive
same,Potency,[15],54.5 µM (active)
